Cruzain noTriton = cruzain (T. cruzi) inhibition without detergent | P25779 | purified cruzain, Z-FR-AMC fluorescence, no detergent | Potency, µM, hits mostly inhibitors | 200,000 tested, 2.3% active; note: nearly all actives have a fitted effect of over 40% in size
Target sequence (P25779 123-467 limits assumed): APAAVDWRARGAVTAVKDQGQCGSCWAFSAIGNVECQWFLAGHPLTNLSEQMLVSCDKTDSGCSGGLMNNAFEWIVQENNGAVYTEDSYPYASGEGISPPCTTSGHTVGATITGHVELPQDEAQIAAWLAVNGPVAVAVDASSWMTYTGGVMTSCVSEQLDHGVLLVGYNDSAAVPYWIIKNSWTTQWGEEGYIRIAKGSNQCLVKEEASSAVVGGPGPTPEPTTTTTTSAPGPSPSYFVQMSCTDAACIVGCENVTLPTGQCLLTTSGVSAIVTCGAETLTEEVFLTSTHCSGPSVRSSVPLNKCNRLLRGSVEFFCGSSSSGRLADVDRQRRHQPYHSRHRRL
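Purified cruzain at 1.5 nM, pre-incubated 15 min with compound at room temperature in 100 mM sodium acetate pH 5.5, 5 mM DTT, 0.00005% Triton X-100. Reaction started with 2 uM Z-FR-AMC; AMC fluorescence increase over 60 s gives rate.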
NS1 function inh = influenza NS1 inhibition. 270,000 tested, 0.4% active. AID 2326. Potency, µM (top dose mostly 46.1 µM); calls by dose curve; note: actives are rising curves; nearly all actives have a fitted effect of over 50% in size
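Read-out: OD600 growth recovery of NS1-expressing budding yeast. Cells grown overnight at 30C in -URA glucose medium, washed, resuspended and diluted 1:100 in 2% galactose assay medium, pH 6.0. Same strain lacking NS1 served as positive control.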
Cruzain inh Det = cruzain (T. cruzi) inhibition with detergent | P25779 | Potency, µM, actives largely listed as inhibitors | AID 1478 | 200,000 tested, 0.43% active | purified cruzain, Z-FR-AMC fluorescence, 0.01% Triton; note: nearly all actives have a fitted effect of over 40% in size
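In this qHTS format, compounds are incubated with 1.5 nM cruzain for 15 min at room temperature before 2 uM Z-FR-AMC is added. Release of AMC is followed at 360/450 nm, and progress is taken as the 60 s fluorescence difference.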
Papain inh = papain (Carica papaya) inhibition counter-screen; Potency, µM, most hits filed as inhibitors; purified papain, Z-FR-AMC fluorescence cleavage; shares compounds with Cruzain inh Det; 410 tested, 41% active; note: nearly all actives have a fitted effect of over 35% in size
A number is an active result; n = inactive; u = inconclusive; x = no result given. This is one part of a sample in which hits are shown more often than they occur. Unless noted, calls come from the whole dose curve; as a rule, active = well fitted curve in the direction sought with a large enough effect; inconclusive = small, poorly fitted or top-dose-only effect, or another doubt; inactive = no such curve, though single readings can be large; an effect the other way counts as inactive or inconclusive.

SMILES | Cruzain noTriton | NS1 function inh | Cruzain inh Det | Papain inh
COC(=O)N[C@H](c1ccccc1)[C@@]1(C)C[C@@H]1[C@@H](C)C(=O)Nc1ccc2ccccc2c1 | n | x | n | x
O=[N+]([O-])c1ccccc1S(=O)(=O)NCC1CCC(CNCC2CCc3ccccc3C2)CC1 (stereo unspecified) | n | x | n | n
Cc1oc(=O)c(NC(=O)c2ccccc2)cc1C(=O)c1ccccc1 | 0.79µM | n | 3.2µM | n
CCNc1nc(C#N)nc(Nc2ccccc2)n1 | x | x | x | 5.6µM
COC(=O)Sc1nc(N2CCOCC2)c2c(c1C#N)CC(C)(C)OC2 | 16µM | n | 10µM | 16µM
Cc1cccc(C2=NN(c3ccccc3)[C@@H](C(=O)N3CCOC3=O)[C@@H]2c2ccc(F)cc2)c1 | u | x | n | x
COc1ccc(C(=O)/C=C/C(=O)N(CC(=O)NCCC(C)C)Cc2cccs2)c(O)c1 | x | n | x | x
COc1ccc(NS(=O)(=O)c2cc(NC(=O)Cn3cnc4c3c(=O)n(C)c(=O)n4C)ccc2C)cc1 | x | n | x | x
CCc1ccccc1NC(=O)CSc1nnc([C@@H](N)Cc2c[nH]c3ccccc23)o1 | 10µM | u | 10µM | n
CCN(CC)c1nc(C#N)nc(N2CCOCC2)n1 | x | x | x | 1µM
S=C(NC1CCCCC1)N(CCc1nc2ccccc2[nH]1)C1CCCC1 | n | n | 13µM | n
NC(=S)n1[nH]c(-c2ccc([N+](=O)[O-])cc2)c(N=Nc2ccc(O)cc2)c1=O | 0.63µM | n | 0.35µM | n
Cc1noc(Cn2c(=O)c3cc4c(cc3n(CC(=O)Nc3ccc(C(C)C)cc3)c2=O)OCO4)n1 | n | x | n | x
CC(=O)n1cc(/C=C2/N=C(c3ccccc3)OC2=O)c2ccccc21 | 20µM | n | 4.5µM | 1.6µM
O=C(NCCc1nc2ccccc2n1CCCOc1ccc(Cl)cc1)C1CCCCC1 | n | x | 2µM | 28µM
N#Cc1nc(N2CCCCC2)nc(N(c2ccccc2)c2ccccc2)n1 | x | x | x | 2.8µM
COc1cccc(C(=O)NCCc2csc(-c3ccc(Cl)cc3)n2)c1 | n | x | n | x
Cc1ccc(-c2nnc(SCC(=O)Nc3sc(C)c(C)c3C#N)n2C)cc1 | u | n | n | x
Clc1ccc2oc(-c3cccnc3NCc3ccccc3)nc2c1 | n | n | n | x
CCCCNC(=S)NC(=O)c1ccccc1Br | n | n | n | x
CCOC(=O)C1CCCN(C(=S)NC(=O)/C=C/c2ccc(F)cc2)C1 (stereo unspecified) | x | n | x | x
COc1ccc(-c2nn(-c3ccccc3)cc2/C=N/NC(=O)c2ccc3c(c2)OCO3)cc1 | u | n | n | x
O=C(N1CCOCC1)N1CCN(S(=O)(=O)c2ccc(Cl)cc2)CC1 | x | n | x | x
CCCNc1nc(C#N)nc(Nc2ccccc2)n1 | x | x | x | 1µM
CCC(C(=O)NC1CCCCC1)n1c(SCc2cccc(F)c2)nc2ccncc21 (stereo unspecified) | u | n | 13µM | n
SMILES | Cruzain noTriton | NS1 function inh | Cruzain inh Det | Papain inh
CCCn1c(SCC(=O)NCc2ccco2)nnc1-c1ccncc1 | x | n | x | x
CNC(=O)c1ccc2nc(-c3ccccc3)c(-c3ccccc3)nc2c1 | x | x | x | n
N#Cc1nc(N2CCCCC2)nc(N2CCCCC2)n1 | x | x | x | 2.2µM
CC(=O)NCCc1nc2ccccc2n1CCCCOc1ccc(Cl)cc1 | u | x | n | x
COc1ccc(NC(=O)Cn2c(=O)n(Cc3nc(-c4ccccc4)no3)c(=O)c3cc4c(cc32)OCO4)cc1Cl | u | x | n | x
CCn1c(C)c(C)c2cc(C(=O)Nc3cccc(Cl)c3)ccc21 | u | n | n | x
Clc1cccc(-c2nnc3sc(-c4ccccc4)nn23)c1 | x | n | x | x
COC(=O)COc1cccc(NC(=O)c2ccc(C)cc2)c1 | n | n | n | x
Cc1ccc(S(=O)(=O)NC(=O)c2ccc(Br)o2)c(C)c1 | n | n | n | x
COc1cccc(Nc2nnc(SCc3nc4ccccc4s3)s2)c1 | n | n | n | x
O=c1cc(-c2cccc(Br)c2)nc(-c2ccccc2F)o1 | 10µM | n | 8.9µM | n
O=c1cc(-c2ccccc2F)nc(-c2ccccc2F)o1 | 7.9µM | n | 4.5µM | n
C=CCN(C(=O)c1csnn1)C(C(=O)NC1CCCC1)c1ccc(OC)cc1 (stereo unspecified) | x | n | x | x
CN1CCN(S(=O)(=O)c2ccc(Cl)c3ccccc23)CC1 | x | n | x | x
COc1ccccc1-c1nn2c(-c3cc(C)[nH]n3)nnc2s1 | x | x | x | n
Cc1ccc(NC(=O)COC(=O)c2cccnc2)c(C)c1 | x | n | x | x
O=C(/C=C/c1cccs1)c1ccc(Br)cc1 | n | n | n | x
CCc1ccc2[nH]c(=O)c(CN(Cc3ccccc3)Cc3nnnn3C(C)(C)C)cc2c1 | x | x | x | n
COc1cc(/C=N/N=C(/N)c2nonc2N)cc(Br)c1OCc1cccc(C)c1 | n | n | n | x
CSc1nnc2c3cc(F)ccc3n(C)c2n1 | x | n | x | x
COc1nc(C#N)nc(N(C)C)n1 | 13µM | n | 10µM | 16µM
CCC(C)NC(=O)CCCc1nnc2n(CC(C)C)c(=O)c3sccc3n12 (stereo unspecified) | n | x | n | x
C(/Oc1ccccc1)=C1\Nn2c(nnc2-c2cc(-c3ccccc3)n[nH]2)S1 | x | x | x | n
Cc1ccc(NC(=O)COC(=O)/C=C/c2cccs2)cc1 | n | n | n | x
O=C(CSc1nc(-c2ccccc2)nc2c1CCCC2)c1ccc(Cl)cc1 | n | x | n | x
SMILES | Cruzain noTriton | NS1 function inh | Cruzain inh Det | Papain inh
CCOc1ccc(C(=O)NC2CCN(S(C)(=O)=O)CC2)cc1 | n | n | n | x
N#C/C(=C(/O)CN1CCN(c2ccccc2F)CC1)c1nc(-c2ccccc2)cs1 | n | n | n | x
CCOC(=O)c1c(-c2ccccc2)oc2ccc(NS(=O)(=O)c3ccccc3)cc12 | n | x | n | x
CCn1nc(-c2ccccc2C)nc2c(=O)n(C)c(=O)nc1-2 | x | x | x | n
Cc1cc(C(=O)CN2C(=O)NC3(CCCCC3)C2=O)c(C)n1-c1ccc2c(c1)OCO2 | u | n | n | x
Cc1n[nH]c(=S)n1/N=C/c1ccc(OCc2ccc(Cl)cc2Cl)cc1 | n | n | n | x
CCCCNC(=O)C(CC)n1c(SCc2cccc(F)c2)nc2ccncc21 (stereo unspecified) | x | x | x | n
CC(C)(C)c1ccc(-c2nc(SCC(=O)Nc3ccc(Cl)cc3)[nH]c(=O)c2C#N)cc1 | n | x | 16µM | 10µM
COc1ccc(-c2nc3c(=O)n(C)c(=O)nc-3n(C)n2)cc1 | x | x | x | n
CC(C)(C)c1ccc(OCCn2c(CCNC(=O)C3CCCCC3)nc3ccccc32)cc1 | x | x | x | n
